# Laboratory results taken from the supplement of paper PMC11738630.
# System: Salmonella enterica serovar Typhimurium 14028s
# Experiment: approximate change in surviving CFU after surface colonization relative to water-only control (log10 CFU/mL change); higher = more surviving bacteria (less inhibition of surface colonization)
# Details: not stated (Biolog proprietary concentration), surface: plastic 96-well plate, 20-24 h at 25 °C
compound,measurement,setting,value
OC[C@H]1OC(O)[C@@H](O)[C@@H](O)[C@@H]1O (stereo partly drawn) [D-Mannose],approximate change in surviving CFU (log10),"Biolog plate: PM1, Biolog well: A11",1.93
OC[C@H]1O[C@H](O)[C@H](O)[C@@H](O)[C@@H]1O [a-D-Glucose],approximate change in surviving CFU (log10),"Biolog plate: PM1, Biolog well: C9",2.34
O=C(O)CCC(=O)C(=O)O [a-Keto-Glutaric Acid],approximate change in surviving CFU (log10),"Biolog plate: PM1, Biolog well: D6",1.19
CCC(=O)C(=O)O [a-Keto-Butyric Acid],approximate change in surviving CFU (log10),"Biolog plate: PM1, Biolog well: D7",0.172
CO[C@H]1O[C@H](CO)[C@H](O)[C@H](O)[C@H]1O [a-Methyl-D-Galactoside],approximate change in surviving CFU (log10),"Biolog plate: PM1, Biolog well: D8",1.72
OC[C@H]1O[C@@H](O[C@H]2[C@H](O)[C@@H](O)[C@@H](O)O[C@@H]2CO)[C@H](O)[C@@H](O)[C@H]1O [a-D-Lactose],approximate change in surviving CFU (log10),"Biolog plate: PM1, Biolog well: D9",1.05
OC[C@H]1O[C@@](CO)(O[C@H]2O[C@H](CO)[C@@H](O)[C@H](O)[C@H]2O)[C@@H](O)[C@@H]1O [Sucrose],approximate change in surviving CFU (log10),"Biolog plate: PM1, Biolog well: D11",0.987
O=C(O)C(O)C(O)C(=O)O (stereo not given) [m-Tartaric Acid],approximate change in surviving CFU (log10),"Biolog plate: PM1, Biolog well: E2",1.04
CO[C@@H]1O[C@H](CO)[C@@H](O)[C@H](O)[C@H]1O [B-Methyl-D-Glucoside],approximate change in surviving CFU (log10),"Biolog plate: PM1, Biolog well: E8",1.33
OCC(O)C(O)C(O)CO (stereo not given) [Adonitol],approximate change in surviving CFU (log10),"Biolog plate: PM1, Biolog well: E9",1.37
Nc1ncnc2c1ncn2[C@H]1C[C@H](O)[C@@H](CO)O1 [2-Deoxy Adenosine],approximate change in surviving CFU (log10),"Biolog plate: PM1, Biolog well: E11",1.37
O[C@H]1[C@H](O)[C@@H](O)[C@H](O)[C@@H](O)[C@H]1O [myo-Inositol],approximate change in surviving CFU (log10),"Biolog plate: PM1, Biolog well: F3",0.902
O=C(O)[C@@H](O)[C@H](O)[C@H](O)[C@@H](O)C(=O)O [Mucic Acid],approximate change in surviving CFU (log10),"Biolog plate: PM1, Biolog well: F8",1.38
C[C@H](N)C(=O)NCC(=O)O [L-Alanyl-Glycine],approximate change in surviving CFU (log10),"Biolog plate: PM1, Biolog well: G6",0.966
O=C(O)C[C@@H](O)C(=O)O [D-Malic Acid],approximate change in surviving CFU (log10),"Biolog plate: PM1, Biolog well: G11",1.05
O=C(O)C[C@H](O)C(=O)O [L-Malic Acid],approximate change in surviving CFU (log10),"Biolog plate: PM1, Biolog well: G12",1.01
N#C[C@H](O[C@@H]1O[C@H](CO[C@@H]2O[C@H](CO)[C@@H](O)[C@H](O)[C@H]2O)[C@@H](O)[C@H](O)[C@H]1O)c1ccccc1 [Amygdalin],approximate change in surviving CFU (log10),"Biolog plate: PM2, Biolog well: B4",0.966
C[C@@H](O)[C@H](O)[C@H](O)[C@@H](O)C=O [D-Fucose],approximate change in surviving CFU (log10),"Biolog plate: PM2, Biolog well: B11",-0.408
O=C[C@H](O)[C@@H](O)[C@H](O)[C@H](O)CO[C@@H]1O[C@H](CO)[C@@H](O)[C@H](O)[C@H]1O [Gentiobiose],approximate change in surviving CFU (log10),"Biolog plate: PM2, Biolog well: C1",1.09
CO[C@H]1O[C@H](CO)[C@@H](O)[C@H](O)[C@H]1O [a-Methyl-D-Glucoside],approximate change in surviving CFU (log10),"Biolog plate: PM2, Biolog well: C6",1.2
CO[C@@H]1O[C@H](CO)[C@@H](O)[C@H](O)[C@H]1O [b-Methyl-D-Glucoside],approximate change in surviving CFU (log10),"Biolog plate: PM2, Biolog well: C7",1.33
CCCCCC(=O)O [Caproic Acid],approximate change in surviving CFU (log10),"Biolog plate: PM2, Biolog well: E2",-0.859
O=C(CO)[C@@H](O)[C@H](O)[C@@H](O)C(=O)O [5-Keto-D-Gluconic Acid],approximate change in surviving CFU (log10),"Biolog plate: PM2, Biolog well: E12",0.708
"NCC(O)c1ccc(O)cc1 (racemic) [D,L-Octopamine]",approximate change in surviving CFU (log10),"Biolog plate: PM2, Biolog well: H7",0.987
O=C(CO)CO [Dihydroxy Acetone],approximate change in surviving CFU (log10),"Biolog plate: PM2, Biolog well: H9",-4.4
O=NO [Nitrite],approximate change in surviving CFU (log10),"Biolog plate: PM3, Biolog well: A3",0.966
O=C(O)CC[C@@H](C(=O)O)N1C(=O)c2ccccc2C1=O [N-Phthaloyl-L-Glutamic Acid],approximate change in surviving CFU (log10),"Biolog plate: PM3, Biolog well: D2",-0.343
NO [Hydroxylamine],approximate change in surviving CFU (log10),"Biolog plate: PM3, Biolog well: D4",-0.687
NC=O [Formamide],approximate change in surviving CFU (log10),"Biolog plate: PM3, Biolog well: E5",-0.708
CC(=O)N[C@@H]1C(O)O[C@H](CO)[C@@H](O)[C@@H]1O (stereo partly drawn) [N-Acetyl-D-Mannosamine],approximate change in surviving CFU (log10),"Biolog plate: PM3, Biolog well: F1",0.15
O=c1[nH]c(=O)c2nc[nH]c2[nH]1 [Xanthine],approximate change in surviving CFU (log10),"Biolog plate: PM3, Biolog well: G1",0.408
O=C1NC(=O)C(=O)N1 [Parabanic Acid],approximate change in surviving CFU (log10),"Biolog plate: PM3, Biolog well: G6",-2.58e-05
CSCC[C@H](NC(=O)CN)C(=O)O,approximate change in surviving CFU (log10),"Biolog plate: PM3, Biolog well: H11",-0.558
OC[C@H]1OC(O)[C@H](O)[C@@H](O)[C@H]1O (stereo partly drawn) [D-Galactose],approximate change in surviving CFU (log10),"Biolog plate: PM1, Biolog well: A6",1.59
OC[C@H]1O[C@H](O[C@H]2O[C@H](CO)[C@@H](O)[C@H](O)[C@H]2O)[C@H](O)[C@@H](O)[C@@H]1O [D-Trehalose],approximate change in surviving CFU (log10),"Biolog plate: PM1, Biolog well: A10",1.59
OC[C@@H](O)[C@@H](O)[C@H](O)[C@H](O)CO [D-Mannitol],approximate change in surviving CFU (log10),"Biolog plate: PM1, Biolog well: B11",2.19
O=C[C@H](O)[C@@H](O)[C@H](O)[C@H](O)COP(=O)(O)O [D-Glucose-6-Phosphate],approximate change in surviving CFU (log10),"Biolog plate: PM1, Biolog well: C1",1.22
OC[C@H]1O[C@H](O[C@H]2[C@H](O)[C@@H](O)[C@H](O)O[C@@H]2CO)[C@H](O)[C@@H](O)[C@@H]1O [Maltose],approximate change in surviving CFU (log10),"Biolog plate: PM1, Biolog well: C10",1.57
OC[C@H]1O[C@H](OC[C@H]2OC(O)[C@H](O)[C@@H](O)[C@@H]2O)[C@H](O)[C@@H](O)[C@H]1O (stereo partly drawn) [D-Melibiose],approximate change in surviving CFU (log10),"Biolog plate: PM1, Biolog well: C11",1.82
OC[C@H]1O[C@@H](O[C@@H]2[C@@H](CO)OC(O)(CO)[C@H]2O)[C@H](O)[C@@H](O)[C@H]1O (mixture of isomers) [Lactulose],approximate change in surviving CFU (log10),"Biolog plate: PM1, Biolog well: D10",1.05
